Assay results reported in PubChem BioAssay.
Calls of active or inactive are those of the source.

Columns and labels:
[1] = test system: Plasmodium falciparum Sir2 (PF13_0152, Sir2A); assay: Plasmodium falciparum Sir2A binding compounds – biochemical, small-molecule microarray, 635 nm fluorescence, primary screen (AID 1098); settings: fluorescence 635 nm, higher = more signal;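 further: score merges spot fluorescence intensity with its signal-to-noise ratio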
[2] = probe aDKK1 binding to arrayed compounds – biochemical, biotinylated probe, 635/667 nm fluorescence, primary screen (AID 1099); settings: small-molecule microarray, higher = more signal;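 further: score merges 667nm spot fluorescence with signal to noise across triplicate slides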
[3] = probe aCHRDL2 binding to arrayed compounds – biochemical, biotinylated probe, 635/667 nm fluorescence, primary screen (AID 1100); settings: small-molecule microarray, higher = more signal
[4] = change in splice reporter luminescence, either direction, cell-based, HEK293, spliceosome inhibition project, primary screen (AID 1101); settings: HEK293 splicing luciferase reporter, 24 h, higher = more signal, called active from +8 up or from −8 down;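 further: HEK293 cells carrying a splicing-competent luciferase reporter gene; test concentration not given here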
[5] = molecular target: Fibroblast growth factor 10 (Homo sapiens) (UniProt O15520); assay: compounds binding fibroblast growth factor 10 – biochemical, small-molecule microarray, 635 nm fluorescence, primary screen (AID 1102); settings: FGF10 binding, fluorescence 635 nm, higher = more signal
[6] = test system: glycogen synthase kinase-3 (GSK3A per assay name; protocol says GSK3B); assay: compounds binding glycogen synthase kinase-3 – biochemical, small-molecule microarray, 635 nm fluorescence, GSK3A, primary screen (AID 1103); settings: fluorescence 635 nm, higher = more signal; further: the record names both GSK3A and GSK3B
[7] = molecular target: Epidermal growth factor receptor (Homo sapiens) (UniProt P00533); assay: compounds binding epidermal growth factor receptor – biochemical, small-molecule microarray, 635 nm fluorescence, primary screen (AID 1104); settings: EGFR binding, higher = more signal;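 further: score merges 667 nm emission intensity with spot signal to noise over triplicate slides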
[8] = molecular target: Follistatin-related protein 3 (Homo sapiens) (UniProt O95633); assay: compounds binding follistatin-related protein 3 – biochemical, small-molecule microarray, 635 nm fluorescence, primary screen (AID 1105); settings: FSTL3 binding, higher = more signal;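 further: score merges emission near 667 nm and signal to noise per printed spot across three slides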
[9] = molecular target: Dickkopf-related protein 1 (Homo sapiens) (UniProt O94907); assay: small molecules binding DKK1 protein – biochemical, small-molecule microarray, 635 nm fluorescence scan, primary screen (AID 1106); settings: higher = more signal;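 further: score merges emission near 667 nm with signal to noise over three replicate slides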
[10] = test system: Inhibin beta A chain (activin A); assay: small molecules binding activin A – biochemical, small-molecule microarray, 635 nm fluorescence scan, primary screen (AID 1107); settings: INHBA, higher = more signal;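 further: mouse activin A protein probed at 4.33 µg/mL on printed slides; score merges bound-protein fluorescence near 667 nm with spot signal-to-noise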
[11] = test system: Human papillomavirus type 1a protein E7 (residues 44-93); assay: small molecules binding HPV E7 44-93 – biochemical, small-molecule microarray, residues 44-93, 635 nm fluorescence, primary screen (AID 1108); settings: fluorescence 635 nm, higher = more signal;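 further: E7 fragment applied at 1 µg/mL in TBST for 1 h at 4 C; score combines spot fluorescence with its signal to noise ratio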
[12] = hepatitis C replication reporter changes, two-sided – Huh7 cells, luciferase reporter, HCV replication inhibitor project, primary screen (AID 1109); settings: Huh7 HCV replicon luciferase reporter, 48 h; higher = more signal;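 further: huh7 hepatoma cells harbouring a luciferase neomycin HCV replicon reporter; luciferase luminescence as measure of HCV replicon replication; test concentration not given here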
[13] = molecular target: Left-right determination factor 2 (Homo sapiens) (UniProt O00292); assay: small molecules binding LEFTY2 protein – biochemical, small-molecule microarray, 635 nm fluorescence scan, primary screen (AID 1110); settings: higher = more signal
[14] = molecular target: Calmodulin-1 (Homo sapiens) (UniProt P0DP23); assay: small molecules binding calmodulin-1 with EGTA – biochemical, small-molecule microarray, Cy5-labelled CALM1, profiling panel (AID 1111); settings: Cy5-CALM1 binding fluorescence, higher = more signal;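 further: labelled calmodulin applied in Tris saline Tween buffer holding calcium plus EGTA and DTT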
[15] = molecular target: Calmodulin-1 (Homo sapiens) (UniProt P0DP23); assay: small molecules binding Ca-loaded calmodulin-1 – biochemical, small-molecule microarray, Cy5-labelled CALM1, plus calcium, artefact control for SMM control-protein annotation, profiling panel (AID 1112); settings: Cy5-CALM1 binding fluorescence, higher = more signal;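 further: score merges spot fluorescence with signal to noise from triplicate slides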
[16] = probe aWnt5a binding to arrayed compounds – biochemical, biotinylated probe, 635/667 nm fluorescence, primary screen (AID 1113); settings: small-molecule microarray, higher = more signal;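 further: score merges 667 nm fluorescence intensity with signal-to-noise per printed feature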
[17] = probe aShh binding to arrayed compounds – biochemical, biotinylated probe, 635/667 nm fluorescence, primary screen (AID 1114); settings: small-molecule microarray, higher = more signal;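 further: probe is biotin-labelled aShh protein from a stem cell growth factor screen; measures binding of labelled protein to compounds printed on the slide; score merges feature fluorescence at 667 nm with signal-to-noise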
[18] = probe aNog binding to arrayed compounds – biochemical, biotinylated probe, 635/667 nm fluorescence, primary screen (AID 1115); settings: small-molecule microarray, higher = more signal;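 further: probe is biotinylated aNog protein used at 0.15 µg/mL for 1 h at 4 C; z-score combines 667 nm fluorescence of each spot with its signal to noise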
[19] = molecular target: Torsin-1A-interacting protein 1 (Homo sapiens) (UniProt Q5JTV8); assay: compound microarray binding of lysate hLAP1 – cell lysate, small-molecule microarray, COS7 lysate, 635/667 nm fluorescence, primary screen (AID 1116); settings: 635 nm fluorescence, higher = more signal
[20] = molecular target: Alpha-bungarotoxin (Bungarus multicinctus) (UniProt P60615); assay: compounds binding labelled alpha-BTX control protein – biochemical, small-molecule microarray, Alexa647 label, 635/667 nm fluorescence, artefact control for SMM control protein annotation, profiling panel (AID 1117); settings: alpha-BTX-A647 binding fluorescence, higher = more signal
Sequence of Alpha-bungarotoxin (Bungarus multicinctus) (P60615 whole entry, looked up): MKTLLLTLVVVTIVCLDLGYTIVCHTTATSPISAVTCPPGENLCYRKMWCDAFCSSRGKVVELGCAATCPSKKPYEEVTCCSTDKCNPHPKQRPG

Sequence of Fibroblast growth factor 10 (Homo sapiens) (O15520 whole entry, looked up): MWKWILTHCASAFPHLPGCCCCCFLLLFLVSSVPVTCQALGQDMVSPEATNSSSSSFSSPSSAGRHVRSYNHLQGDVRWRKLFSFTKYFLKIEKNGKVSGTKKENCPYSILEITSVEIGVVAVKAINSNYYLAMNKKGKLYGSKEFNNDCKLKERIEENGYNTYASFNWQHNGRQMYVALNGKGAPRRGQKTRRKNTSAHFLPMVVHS
Sequence of Epidermal growth factor receptor (Homo sapiens) (P00533 whole entry, looked up): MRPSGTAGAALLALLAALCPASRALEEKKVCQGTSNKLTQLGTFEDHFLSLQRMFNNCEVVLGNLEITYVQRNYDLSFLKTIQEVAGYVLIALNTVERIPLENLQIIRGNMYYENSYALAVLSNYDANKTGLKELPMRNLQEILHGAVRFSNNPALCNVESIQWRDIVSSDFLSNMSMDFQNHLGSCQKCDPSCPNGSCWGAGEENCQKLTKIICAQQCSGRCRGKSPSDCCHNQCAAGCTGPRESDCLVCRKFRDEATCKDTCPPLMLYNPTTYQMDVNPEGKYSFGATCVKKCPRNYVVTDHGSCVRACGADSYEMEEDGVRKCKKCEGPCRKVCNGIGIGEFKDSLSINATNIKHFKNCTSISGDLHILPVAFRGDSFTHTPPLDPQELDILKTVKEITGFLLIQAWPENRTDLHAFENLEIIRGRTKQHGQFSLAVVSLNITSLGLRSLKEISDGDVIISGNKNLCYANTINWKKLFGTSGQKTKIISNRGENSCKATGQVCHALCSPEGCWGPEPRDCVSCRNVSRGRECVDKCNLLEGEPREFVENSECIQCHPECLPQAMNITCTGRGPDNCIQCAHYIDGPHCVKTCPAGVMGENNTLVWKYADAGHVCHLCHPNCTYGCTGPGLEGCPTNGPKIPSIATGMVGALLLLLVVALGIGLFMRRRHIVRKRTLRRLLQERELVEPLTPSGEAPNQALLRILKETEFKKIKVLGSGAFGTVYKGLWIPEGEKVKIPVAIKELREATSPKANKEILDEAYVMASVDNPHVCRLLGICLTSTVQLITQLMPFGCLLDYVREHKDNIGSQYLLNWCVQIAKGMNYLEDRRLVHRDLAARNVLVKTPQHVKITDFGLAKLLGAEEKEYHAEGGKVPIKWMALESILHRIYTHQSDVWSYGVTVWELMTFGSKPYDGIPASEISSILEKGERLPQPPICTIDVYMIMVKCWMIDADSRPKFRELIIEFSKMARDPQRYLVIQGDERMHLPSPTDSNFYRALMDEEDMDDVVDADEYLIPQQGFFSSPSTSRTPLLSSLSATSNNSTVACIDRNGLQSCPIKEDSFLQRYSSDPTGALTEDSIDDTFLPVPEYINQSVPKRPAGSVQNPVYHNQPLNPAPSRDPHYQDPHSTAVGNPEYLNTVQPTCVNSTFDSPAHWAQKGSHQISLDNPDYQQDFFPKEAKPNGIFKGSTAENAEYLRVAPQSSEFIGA
Sequence of Torsin-1A-interacting protein 1 (Homo sapiens) (Q5JTV8 whole entry, looked up): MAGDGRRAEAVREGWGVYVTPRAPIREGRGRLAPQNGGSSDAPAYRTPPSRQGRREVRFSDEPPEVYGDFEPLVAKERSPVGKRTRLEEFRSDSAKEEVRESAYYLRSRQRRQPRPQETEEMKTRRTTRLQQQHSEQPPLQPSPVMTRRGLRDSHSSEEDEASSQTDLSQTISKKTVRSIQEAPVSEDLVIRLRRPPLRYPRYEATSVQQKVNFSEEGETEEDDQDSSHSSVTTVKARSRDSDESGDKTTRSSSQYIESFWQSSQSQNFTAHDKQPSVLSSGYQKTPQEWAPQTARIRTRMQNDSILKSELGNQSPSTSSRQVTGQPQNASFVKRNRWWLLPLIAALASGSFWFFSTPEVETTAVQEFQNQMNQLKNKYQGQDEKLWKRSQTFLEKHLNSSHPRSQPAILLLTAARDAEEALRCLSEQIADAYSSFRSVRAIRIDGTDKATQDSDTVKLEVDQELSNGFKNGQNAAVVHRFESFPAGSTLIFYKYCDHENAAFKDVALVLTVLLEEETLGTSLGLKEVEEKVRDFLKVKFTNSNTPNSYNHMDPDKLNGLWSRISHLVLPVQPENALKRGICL
Sequence of Left-right determination factor 2 (Homo sapiens) (O00292 whole entry, looked up): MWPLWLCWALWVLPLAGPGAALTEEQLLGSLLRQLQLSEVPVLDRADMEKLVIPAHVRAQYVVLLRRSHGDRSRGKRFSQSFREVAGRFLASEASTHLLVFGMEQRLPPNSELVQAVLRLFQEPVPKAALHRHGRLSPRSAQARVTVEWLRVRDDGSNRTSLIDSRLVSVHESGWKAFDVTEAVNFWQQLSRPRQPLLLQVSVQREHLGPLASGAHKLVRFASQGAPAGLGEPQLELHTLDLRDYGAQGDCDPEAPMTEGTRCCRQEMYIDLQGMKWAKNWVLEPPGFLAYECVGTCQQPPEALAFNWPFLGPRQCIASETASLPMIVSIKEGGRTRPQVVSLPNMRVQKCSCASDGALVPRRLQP
Sequence of Follistatin-related protein 3 (Homo sapiens) (O95633 whole entry, looked up): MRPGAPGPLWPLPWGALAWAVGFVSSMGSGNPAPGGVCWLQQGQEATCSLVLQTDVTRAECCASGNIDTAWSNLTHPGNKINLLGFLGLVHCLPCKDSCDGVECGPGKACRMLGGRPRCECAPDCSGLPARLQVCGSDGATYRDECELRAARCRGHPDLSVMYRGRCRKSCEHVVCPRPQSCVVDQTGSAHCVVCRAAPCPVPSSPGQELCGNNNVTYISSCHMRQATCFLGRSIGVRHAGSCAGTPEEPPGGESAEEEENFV
Sequence of Dickkopf-related protein 1 (Homo sapiens) (O94907 whole entry, looked up): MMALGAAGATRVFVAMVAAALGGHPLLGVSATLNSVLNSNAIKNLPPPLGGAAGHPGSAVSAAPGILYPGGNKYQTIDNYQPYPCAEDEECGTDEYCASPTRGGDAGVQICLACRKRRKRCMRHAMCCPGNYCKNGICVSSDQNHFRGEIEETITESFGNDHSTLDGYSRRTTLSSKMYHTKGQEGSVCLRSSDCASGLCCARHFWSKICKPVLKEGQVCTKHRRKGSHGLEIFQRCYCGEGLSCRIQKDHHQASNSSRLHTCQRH

Structure (SMILES)	composite z-score [1]	composite z-score [2]	composite z-score [3]	z-score [4]	composite z-score [5]	composite z-score [6]	composite z-score [7]	composite z-score [8]	composite z-score [9]	composite z-score [10]	composite z-score [11]	z-score [12]	composite z-score [13]	composite z-score [14]	composite z-score [15]	composite z-score [16]	composite z-score [17]	composite z-score [18]	composite z-score [19]	composite z-score [20]
COCCOC(=O)N1C(=O)[C@@]2(c3cc(C#Cc4ccc(OC)cc4)ccc31)[C@H](C(=O)N1CCCCCCC1)[C@H]1C(=O)O[C@H](c3ccccc3)[C@H](c3ccccc3)N1[C@@H]2c1ccc(OCCO)cc1	1.37	2.34	1.45	-0.16 (inactive)	1.7	1.33	1.13	1.45	1.76	1.58	0.114	-1.7	1.47	1.88	1.2	0.543	2.15	2.9	2.98	1.14
OC([C@@H]1CC(c2ccccc2)=NO1)[C@H]1CC(c2ccccc2)=NO1 (stereo not given in full)	-0.345	-0.29	-0.136	-0.247 (inactive)	0.0725	-0.453	-0.29	0.031	0.446	0.672	-0.0304	0.341	0.176	-0.181	-0.416	0.0317	-0.214	-0.234	0.11	-0.0544
CCCCCN1CC=CC23O[C@@H]4/C=C\CCCOC(=O)C4[C@H]2C(=O)N(CCCO)[C@@H]3C1=O (stereo not given in full)	0.93	-0.175	0.062	0.308 (inactive)	0.0154	1.06	-0.346	-0.352	-0.663	1.41	0.626	-0.549	-0.174	-0.113	0.132	-0.128	-0.214	-0.244	2.88	-0.0566
COCCCNC(=O)[C@@]1(Cc2ccccc2)N=C(c2ccc(OCCCO)cc2)O[C@H]1c1ccccc1	1.19	1.22	1.28	0.272 (inactive)	0.849	1.02	-0.804	-0.569	-0.728	1.01	0.53	-1.39	-0.582	2.34	1.05	-0.174	-0.36	-0.442	1.96	2.34
COCCOC(=O)N1C(=O)[C@@]2(c3cc(C#Cc4ccc(OC)cc4)ccc31)[C@H](C(N)=O)[C@H]1C(=O)O[C@H](c3ccccc3)[C@H](c3ccccc3)N1[C@@H]2c1ccccc1OCCO	1.48	0.714	0.634	-0.265 (inactive)	1.12	1.21	0.824	0.93	0.705	0.312	1.33	-1.49	0.738	2.22	0.618	-0.0134	-0.0988	0.168	2.3	2.97
COc1ccc([Si](C)(C)[C@@H]2[C@@H](CCO)O[C@]3(C(=O)N(Cc4ccc(N5C(=O)COc6ccccc65)cc4)c4ccccc43)[C@H]2C)cc1	1.31	0.146	0.147	-1.68 (inactive)	0.808	0.522	0.334	0.469	0.129	0.678	-0.674	-4.99	0.88	1.51	0.879	0.199	-0.0146	-0.394	0.572	0.896
COc1ccc(COC2OC[C@]3(C)[C@H]4C5=C(CN3C(=O)OC(C)(C)C)[C@H](C)C(CO)C(CO)C5CC[C@@H]24)cc1 (stereo not given in full)	1	1.06	0.983	-0.807 (inactive)	0.755	1.3	-0.452	1.07	-0.432	0.797	1.27	-0.355	-0.877	1.44	0.86	0.0118	0.202	0.97	1.17	0.608
C=C(CCCC)C(=O)CC[C@H](OC(=O)c1cccnc1)c1ccccc1OCCO	0.619	-0.322	0.154	-0.637 (inactive)	0.704	-1.05	-0.0934	0.12	0.137	1.1	-0.935	-2.46	-0.154	-0.398	-0.95	-0.0758	-0.102	-0.136	-0.0529	-0.0583
O=C1O[C@H](c2ccccc2)[C@H](c2ccccc2)N2[C@H]1[C@@H](C(=O)O)[C@]1(C(=O)Nc3ccc(C#CC4=CCCCC4)cc31)[C@H]2c1ccccc1OCCO	1.49	-0.738	0.134	-0.246 (inactive)	1.19	1.32	0.228	1.23	0.455	1.01	-0.65	-2.4	0.663	1.61	0.179	0.795	-0.602	0.948	0.926	2.23
CCOC(=O)C[C@H]1[C@H](OC(=O)c2ccc(C(=O)c3ccccc3)cc2)[C@@H](NC(=O)c2ccc(-c3ccccc3)cc2)c2cc(OCCCO)ccc2N1C(=O)c1ccccc1	0.82	-0.222	-0.387	0.475 (inactive)	0.994	0.477	0.515	0.723	0.321	-0.144	1.3	-1.1	0.342	0.228	-0.119	0.193	-0.0709	-0.632	0.191	0.706
CN(C)C(=O)[C@]1(Cc2ccccc2CN=[N+]=[N-])N=C(c2ccc(OCCCO)cc2)O[C@@H]1c1ccccc1CN=[N+]=[N-]	0.0579	0.423	0.708	0.646 (inactive)	1.17	1.32	-0.0263	1.18	-0.38	0.844	1.47	-3.12	0.189	0.324	0.708	0.216	0.249	0.76	1.39	0.832
